Measured values taken from PubChem BioAssay AID2113 (National Center for Advancing Translational Sciences (NCATS), 2009).
Results filed as inconclusive are left out. Calls of active or inactive are those of the source. The call rests on the fitted dose curve; in most records, active means well fitted curve in either direction with a large enough effect; inconclusive means small, poorly fitted or top-dose-only effect; inactive means no such curve, though single readings can be large or run the other way.

target: Lysosomal alpha-glucosidase (Homo sapiens) (UniProt P10253); assay: Confirmation of Inhibitors and Activators of Human alpha-Glucosidase From Spleen Homogenate; conditions: alpha-glucosidase enzyme activity; series mostly up to 60.5 µM;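 on Potency: fluorescence of 4-methylumbelliferone released from a fluorogenic glucopyranoside substrate at pH 5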
Procedure, shortened: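 Compounds titrated against spleen-homogenate alpha-glucosidase, pH 5.0, 1 mM 4-MU-glucoside substrate, 37 C for 40 min. Fluorescence after pH 10 stop, normalised to no-enzyme and enzyme controls; Hill-equation AC50.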
Potency means the concentration at half of the fitted maximal effect.

Potency, inactive:
CC(=O)c1ccc(N2CCN(S(=O)(=O)c3ccc4c(c3)CC(C)N4C(C)=O)CC2)cc1 (stereo unspecified)
CC(=O)c1ccc(N2CCN(S(=O)(=O)c3ccc4c(c3)oc(=O)n4C)CC2)cc1
C(=C/c1ccc2ccccc2n1)/c1ccc2c(c1)OCO2
Cc1ccc(N/N=C2\CCS(=O)(=O)c3sccc32)cc1
O=c1cc(-c2ccccc2)[nH]c2[nH]n(-c3ccccc3)c(=O)c12
CC(=O)c1ccc(N2CCN(S(=O)(=O)c3ccc4c(c3)OCC(=O)N4)CC2)cc1
Cc1c(Nc2c3ccccc3nc3ccccc23)c(=O)n(-c2ccccc2)n1C
O=S(=O)(c1ccc(-c2ccccc2)cc1)N1CCOCC1
CC1CCc2nc(-c3cc4ccc(O)cc4oc3=O)sc2C1 (stereo unspecified)
Cn1c(N)c(S(=O)(=O)c2ccc(Br)cc2)c2nc3ccccc3nc21

Potency, active:
O=C1Cc2cc(S(=O)(=O)N3CCN(c4ccc(CO)cc4)CC3)ccc2N1 25.9 µM [inhibitor]
CCCN1CNc2c(c(=O)[nH]c(=S)n2CCc2ccc(OC)cc2)C1 14.1 µM
CCCN1CNc2c(c(=O)[nH]c(=S)n2CCc2cc(Cl)cc(Cl)c2)C1 7.94 µM
CCc1sc(-c2cc3ccccc3oc2=O)nc1-c1cc(C)ccc1C 31.6 µM
CCCN1CNc2c(c(=O)[nH]c(=S)n2CCc2cccc(C)c2C)C1 12.6 µM
CCCN1CNc2c(c(=O)[nH]c(=S)n2CCc2cccc(Cl)c2)C1 12.6 µM
